Ba/F3 V617F tox: lowers viability of Ba/F3 cells expressing EpoR and JAK2V617F; inhibition, % at 5.6 µM; ATP luminescence; hit rate 1.1% among 220,000;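 active means inhibition above the campaign mean plus 3 SD over all tested compounds, cut at about 24% in these data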;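 further: cytokine-independent growth of Ba/F3 cells driven by EpoR plus mutant JAK2; 0% = DMSO-treated cells and 100% = JAK inhibitor I control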
APP 5UTR inh: APP translation inhibition | SH-SY5Y APP 5'UTR-luciferase reporter, luminescence | AID 1285 | hit rate 0.82% among 190,000 | inhibition, % at 2 µM;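 active means inhibition above a set limit, derived from the sample mean plus 3 SD, cut at about 45% in these data; inconclusive means one replicate passes the limit while the other fails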
IEC-6 tox: kills IEC-6 intestinal cells in KLF5 counter-screen | IEC-6 cytotoxicity, luminescence viability | inhibition, % at 5 µM | hit rate 0.78% among 290,000;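 further: 0% = plate median of test compound wells and 100% = cytotoxic reference compound wells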
aSyn 5UTR inh: MLPCN primary screen, SNCA 5' untranslated region | alpha-synuclein 5'UTR reporter, inhibitor activity | inhibition, % (tested at 7.5 µM) | hit rate 0.82% among 300,000 | AID 1813; in the data active means inhibition above about 60%; inconclusive means no clear call, values can overlap the other calls;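 further: H4 neuroglioblastoma cells stably carrying SNCA 5'UTR luciferase fusion; 0% = DMSO wells and 100% = positive control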
BaF3 parental: reduces parental Ba/F3 cell viability, JAK2V617F counter-screen; hit rate 1.1% among 220,000; inhibition, % at 5.6 µM; AID 1486; CellTiter-Glo ATP luminescence;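 active means inhibition above a per-campaign cutoff, the mean inhibition of all tested compounds plus 3 SD, cut at about 27% in these data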;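 further: 0% = DMSO wells and 100% = JAK Inhibitor I control wells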
KLF5 inh: inhibitors of KLF5 expression. inhibition, % at 5 µM. DLD-1 KLF5 promoter-luciferase reporter, luminescence. hit rate 0.23% among 290,000;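 active means inhibition above a per-plate limit of that plate's mean compound inhibition plus 3 SD, cut at about 60% in these data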;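 further: 0% = DMSO wells and 100% = LY294002 at 200 µM; higher means less KLF5 promoter-driven luciferase light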
IEC-6 cytotox cf: IEC-6 cytotoxicity, confirmation assay; shares compounds with IEC-6 tox; IEC-6 rat intestinal epithelial viability, luminescence; inhibition, % at 5 µM; hit rate 63% among 1,900;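 further: 0% = vehicle and 100% = reference cytotoxic drug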
* marks the source's active call; other numbers are inactive results; ? = inconclusive; nt = not tested or not shown. Shown are actives, neighbours in structure and some others; about 2.2% of the full set was active somewhere. Unless noted, no stated cut-off is given here; in the data, active means inhibition above about 22%; inactive means the rest.

SMILES	Ba/F3 V617F tox	APP 5UTR inh	IEC-6 tox	aSyn 5UTR inh	BaF3 parental	KLF5 inh	IEC-6 cytotox cf
CC(C)c1ccccc1OCC(=O)Nc1ccccc1C(=O)N1CCOCC1	nt	nt	1.9	2.9	nt	-18.4	nt
CCOC(=O)c1ccc(NC(=O)Nc2ccon2)cc1	87.6*	nt	87.3*	64.2*	87.8*	60.2	65.0*
CCc1ccc(S(=O)(=O)Nc2cc(SCC(=O)O)c(O)c3ccccc23)cc1	-2.5	5.8	5.1	-13.4	5.7	-3.9	nt
CC(=O)Nc1ccccc1Oc1ccccc1	-1.2	-19.6	-3.4	17.6	-0.1	-27.0	nt
Cc1ccc2[nH]c(C(=O)N/N=C/c3ccc([N+](=O)[O-])cc3)c(C)c2c1	nt	nt	33.9*	-62.9	nt	32.1	25.5*
O=C(NNC1=C(C(=O)C(F)(F)F)CCC1)c1ccccc1O	-0.4	17.0	0.4	10.1	5.7	-13.8	nt
CC(=O)Nc1ccc(S(=O)(=O)Nc2c(NC3CCCCC3)c3ccccc3oc2=O)cc1	nt	nt	-3.2	7.5	nt	-1.1	nt
Cc1ccccc1OCCN(C#N)c1nc(N(C)C)nc(N(C)C)n1	3.3	-9.6	12.4	-18.1	3.9	-18.4	nt
CC(=O)c1ccc(NC(=S)Nc2cccc3ccccc23)cc1	nt	nt	63.2*	-47.0	nt	-70.5	5.9
S=C(Nc1ccccc1)Nc1nc2ccccc2n1CCOc1ccc(Cl)cc1	-3.2	4.9	5.8	-18.7	2.8	-12.8	nt
Cc1nc(-c2ccccc2)nc(-c2ccccc2)n1	nt	nt	nt	-6.2	nt	nt	nt
Cc1cccc(Cc2cnc(NC(=O)c3ccc(C)o3)s2)c1	71.0*	-76.5	59.4*	15.8	75.8*	-99.2	39.5*
CCCN1C(=O)/C(=N\OCC(=O)NC23CC4CC(CC(C4)C2)C3)c2ccccc21	-0.3	3.2	-0.7	12.2	10.5	-5.4	nt
CCCNC(=O)c1ccccc1NC(=O)c1ccc2c(c1)NC(=O)C(C)S2 (configuration not stated)	nt	nt	41.5*	-96.1	nt	34.7	21.4
CCN(CC)CCCNC(=O)CN1N=C(c2ccc(OC)cc2)CCC1=O	nt	nt	-0.6	7.1	nt	-12.1	nt
O=C(NCCc1ccco1)C(=O)NCC1OCCCN1S(=O)(=O)c1ccc(F)cc1 (configuration not stated)	nt	nt	-1.9	17.5	nt	-7.6	nt
O=C(COc1cccc2cccnc12)Nc1nccs1	0.1	-46.4	4.8	-84.6	1.1	-103.4	nt
Cn1c(NCc2ccccc2Cl)nc2ccccc21	nt	nt	nt	-163.8	nt	nt	nt
C=CCNc1ncnc2c1ncn2C1OC(CO)C(O)C1O (configuration not stated)	-1.1	9.8	74.0*	35.8	0.0	16.6	49.1*
Clc1cccc(CN2CCCCCC2)c1	nt	nt	-0.7	-9.4	nt	-1.7	nt
O=C(NCc1ccccc1)c1cccc(COc2ccc3c(c2)CCC3)c1	2.0	-105.3	8.4	16.8	4.3	-85.2	nt
Cc1nnc(N/N=C/c2ccc(-c3ccccc3F)o2)n1N	5.4	-35.8	102.2*	-107.5	7.9	-97.9	4.6
CCCCNc1cc(C)nc(NCc2ccccc2)n1	49.5*	-12.1	23.3*	-17.3	45.4*	-7.8	1.5
O=C(NCc1ccc2c(c1)OCO2)c1nc(S(=O)(=O)Cc2ccccc2)ncc1Cl	nt	nt	24.0*	36.4	nt	7.4	14.6
COc1cccc(C2NC(=S)NC(C)=C2C(=O)c2ccccc2)c1OC (configuration not stated)	84.1*	77.6*	68.3*	16.3	78.3*	55.4	50.4*
SMILES	Ba/F3 V617F tox	APP 5UTR inh	IEC-6 tox	aSyn 5UTR inh	BaF3 parental	KLF5 inh	IEC-6 cytotox cf
CC(=O)c1c(-c2ccccc2)c2cc(Cl)ccc2n(C)c1=O	nt	nt	22.5*	27.9	nt	-2.0	6.9
Cc1ccc(C)c(NC(=O)Cn2nnc(C(=O)NCc3ccco3)c2N)c1	nt	nt	24.2*	-2.4	nt	40.6	18.5
CCOC(=O)c1[nH]c(C)c(C(=O)N2CCN(c3cccc(Cl)c3)CC2)c1C	0.1	-7.2	-6.8	-6.2	4.9	-12.2	nt
O=C(Cc1ccc(Br)cc1)NCc1ccccc1	nt	nt	59.6*	-66.9	nt	35.2	44.7*
COc1ccc(-c2cc(C(=O)N3CCN(c4ccccc4)CC3)c3ccccc3n2)cc1	1.8	75.3*	28.0*	-35.2	10.1	-4.6	5.8
O=C(CSc1ncnc2nc[nH]c12)c1ccc(Cl)cc1	nt	nt	41.1*	14.0	nt	-14.2	23.3*
CC(C)c1ccc(C(=O)N2CCN(c3cnn(C)c(=O)c3Cl)CC2)cc1	-2.8	5.3	-8.4	20.8	-3.6	-1.5	nt
COc1c(OC)c(O)c2c(=O)cc(-c3c(O)cccc3O)oc2c1OC	2.7	9.8	23.4*	-64.1	37.0*	-4.5	2.6
CCOC(=O)c1[nH]c(C)c(C(=O)Nc2ccc(C)cc2C)c1C	59.0*	70.2*	51.0*	-27.8	52.3*	37.8	48.2*
NCCCNc1nc(N)c([N+](=O)[O-])c(NC2CCCCC2)n1	nt	nt	46.5*	49.1	nt	54.8	43.2*
Cc1ccc(C2NC(=O)c3ccccc3N2)s1 (configuration not stated)	83.0*	18.4	72.8*	-168.1	80.0*	43.2	7.6
COc1ccc(OC)c(Nc2nc(N)c([N+](=O)[O-])c(NC3CCCCC3)n2)c1	nt	nt	-1.4	26.9	nt	-5.8	nt
Cc1cc(NC(=O)CSc2nnc(-c3ccccc3)o2)no1	3.7	-23.8	29.1*	-54.1	3.8	-50.0	3.8
CCOC(=O)C(C)Oc1cccc2c(=O)n(CC(=O)Nc3ccc4c(c3)OCCO4)ccc12 (configuration not stated)	-2.4	15.2	-2.1	15.0	2.9	0.3	nt
COc1ccccc1C(CNC(=O)c1cccc(S(=O)(=O)Nc2ccc(C)cc2)c1)N(C)C (configuration not stated)	nt	nt	4.6	-4.0	nt	-6.4	nt
FC(F)(F)c1cnc(Sc2nnc(-c3cccs3)n2CC2CCCO2)c(Cl)c1 (configuration not stated)	1.1	0.3	25.2*	-0.3	-0.3	-46.6	33.5*
COc1nc(Cl)cn(-c2ccc(C)cc2)c1=O	5.1	7.0	0.4	-13.2	8.1	1.6	nt
COc1cc(/C=N/NC(=O)CC#N)cc(Br)c1O	-4.3	-6.1	36.8*	-4.0	-0.4	8.9	-6.0
COc1cccc(-c2cc3nc(-c4ccccc4)cc(=O)n3[nH]2)c1	nt	nt	78.3*	-167.0	nt	22.4	53.4*
O=C(OCc1ccc(Br)cc1)c1cccc(S(=O)(=O)N2CCCC2)c1	nt	nt	nt	-14.6	nt	nt	nt
COC1=C(Nc2ccc(O)cc2)C(=O)c2ccccc2C1=O	-2.4	-2.6	-1.7	-109.5	8.6	-8.0	nt
CC(C)(C)C1CCC(OC(=O)CN2CCOCC2)CC1 (configuration not stated)	-0.1	-15.8	-0.9	-107.9	4.2	9.9	nt
O=[N+]([O-])c1ccc(-c2ccc(/C=N/Nc3nc(N4CCCC4)nc(N4CCCC4)n3)o2)cc1	-2.0	-4.4	-8.6	-13.2	-0.6	-11.2	nt
O=C(CCl)N1CCCC1c1ccc2c(c1)OCCO2 (configuration not stated)	nt	nt	77.6*	-151.8	nt	20.0	24.4*
COc1ccc(C(=O)NC2CCN(C(=S)Nc3ccc(C)cc3)CC2)cc1	-1.6	-1.4	2.9	4.6	2.0	-11.1	nt
CCCCN1/C(=C/c2ccc3ccccc3[n+]2CC)Sc2ccccc21	101.0*	-7.7	41.6*	80.2*	80.4*	6.8	14.1
CCn1c(SCC(=O)Nc2ccc(Br)cn2)nnc1C1CC1	nt	nt	-9.5	-2.8	nt	-22.1	nt

Bioassay records as filed in PubChem BioAssay.
